Compounds without any hit were thinned out: in the full panel of roughly 83,000, 20% have a hit.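 The test compound was applied at a single concentration to cells in 96-well plates for 48 hours, and percent growth was recorded.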 A number with no mark means an inactive call. Calls of active or inactive are those of the source. Rule for the calls: active = growth percent below 10; inactive = the rest.
Tested on: RPMI-8226 leukemia
Assay: NCI-60 one-dose screen, 48 h (100 = growth as untreated, 0 = no growth, -100 = all killed)
Conditions: 10 µM unless noted

`O=c1[nH]c2c(s1)CCCC2CN1CCCCC1` (stereo not drawn) was tested. Which growth did it give?
The growth was 103%.

How did the growth turn out when `O=C(N/N=C/c1cccc(O)c1)c1ccccc1Nc1cccc(C(F)(F)F)c1` was run?
Its growth is 87.5%.

For `COc1cc2nc(-c3ccc(C#N)cc3)[nH]c(=O)c2cc1OC`, which growth is on record?
Its growth is 135%.

How did the growth turn out when `O=C(Nc1ccccc1)Oc1ccccc1-c1ccccc1` was run?
The growth was 96.5%.

How did the growth turn out when `O=C1Nc2c(ccc(Cl)c2Cl)/C1=C/c1ccccn1` was run?
Its growth is 107%.

Which growth does the source give for `COc1cc2nnn3c4ncccc4c(N=O)c3c2cc1OC` here?
Its growth is -11.8% (active).

For `C(=N\Nc1ncc(-c2cc3cc4c(cc3o2)OCO4)s1)/c1c[nH]c2ccccc12`, which growth is on record?
The growth was -22.4% (active).

With `C1=C2CNCC3=Cc4ccc5ccccc5c4OC23Oc2c1ccc1ccccc21` as the molecule, how does the growth read?
The growth was 70.5%.

How did the growth turn out when `Nc1cc(N)c2cccnc2c1O` was run?
The growth was 88%.

With `CC1=NNC(=O)C1CCC(=O)N/N=C(\C)c1ccc2ccccc2c1` (stereo not drawn) as the molecule, how does the growth read?
Its growth is 107%.

Which growth does the source give for `COc1ccc(CNC(=O)COc2ccc(/C=N/Nc3nc4ccccc4s3)cc2)cc1` here?
Its growth is 27.3%.

`CCCN=C(N)c1ccc(NC(=O)c2ccc(C(=O)Nc3ccc(C(N)=NCCC)cc3)cc2)cc1` was tested. Which growth did it give?
The growth was 90.6%.

Which growth does the source give for `BrC(Br)(Br)c1cnc2ccccc2n1` here?
The growth was 41.8%.

How did the growth turn out when `O=C1/C(=C\c2cn(Cc3ccccc3)c3ccc(Br)cc23)c2ccccc2N1c1c(Cl)cccc1Cl` was run?
Its growth is 104%.

With `COc1ccc(-n2cc(-c3cc(OC)c(OC)c(OC)c3)n(C(C)=O)c2=O)cc1` as the molecule, how does the growth read?
Its growth is 123%.

Which growth does the source give for `O=C(N/N=C/c1ccc(O)c(O)c1)c1sc2ccccc2c1Cl` here?
The growth was 16.6%.

For `COc1ccc(OC)c(/C=C/[C@H]2O[C@@H](C)[C@H](O)[C@@H]2O)c1`, which growth is on record?
Its growth is 95.3%.

`Cn1ncc2c(Nc3ccccc3Cl)nc(Cl)nc21` was tested. Which growth did it give?
The growth was 62.1%.

`CCN(CCNc1cc(OC)cc2cccnc12)CCc1ccccc1` was tested. Which growth did it give?
The growth was 81.6%.

`CCCC/C(=N\N=C(N)N)c1ccc(F)cc1` was tested. Which growth did it give?
The growth was 36%.

How did the growth turn out when `O=S(=O)(c1ccc(N/N=C\c2ccccc2)cc1)c1ccc(N/N=C/c2ccccc2)cc1` was run?
The growth was 85.6%.

With `CCOC(=O)C1=C(C)NC(C)=C(C(=O)OCC)C1c1cc(Br)c(O)c(OC)c1` as the molecule, how does the growth read?
The growth was 29.9%.

`CS(=O)(=O)OCCN(CCOS(C)(=O)=O)c1ccc(/C=N/Nc2ccc([N+](=O)[O-])cc2[N+](=O)[O-])cc1` was tested. Which growth did it give?
The growth was 82.3%.

`COc1nccnn1` was tested. Which growth did it give?
Its growth is 70.1%.

For `COC(=O)C1NC(=S)N(c2ccc(Cl)cc2)C1/C=C/c1ccccc1` (stereo not drawn), which growth is on record?
Its growth is 95.8%.

Which growth does the source give for `COc1cc(CCNc2nc3cc(N)cc(N)c3nc2-c2ccccc2)cc(OC)c1` here?
Its growth is -39.6% (active).

`O=C(O)/C=C\C(=O)N1C/C(=C\c2ccccc2Cl)C(=O)/C(=C/c2ccccc2Cl)C1` was tested. Which growth did it give?
Its growth is 3.9% (active).

For `O=C1/C(=C/c2ccc(O)cc2)COc2ccc(-c3ccccc3)cc21`, which growth is on record?
The growth was -29.7% (active).

How did the growth turn out when `Cc1[nH]n(-c2cccc(Cl)c2)c(=O)c1/C=C1\C=Nc2ccc(Br)cc21` was run?
The growth was 14.1%.

Which growth does the source give for `CO[C@@H]1[C@H](N(C)C(=O)c2ccccc2)C[C@@H]2O[C@]1(C)n1c3ccccc3c3c4c(c5c6ccccc6n2c5c31)C(=O)NC4=O` here?
Its growth is 67.1%.

Which growth does the source give for `Cc1cc2cc3cc(C)c(N)cc3[n+](C)c2cc1N` here?
The growth was -1.31% (active).

`CNC(=O)Nc1ccc(-c2nc(N3CCOCC3)nc3c2cnn3C2CCOCC2)cc1` was tested. Which growth did it give?
Its growth is 8.13% (active).

With `COc1ccc(/C=N/NC(=O)c2cccc3cc[nH]c23)cc1O` as the molecule, how does the growth read?
Its growth is -19.4% (active).

Which growth does the source give for `NC(=S)N/N=C(/c1ccccc1)c1ccccc1N` here?
The growth was 72.6%.

`CCCOc1nc(SCCC)nc2c1cnn2-c1ccccc1` was tested. Which growth did it give?
The growth was 152%.

With `COc1ccc(-c2cnnc3c(-c4cccc(C(F)(F)F)c4)cnn23)cc1` as the molecule, how does the growth read?
Its growth is 45.8%.

With `COc1ccc(C2CC(n3nnnc3-c3ccccc3)=NN2)cc1` (stereo not drawn) as the molecule, how does the growth read?
Its growth is 62.5%.

With `O=C1Nc2ccccc2/C1=C\c1cccc(/C=C2/C(=O)Nc3ccccc32)n1` as the molecule, how does the growth read?
The growth was -48.7% (active).

Tested on: OVCAR-8 ovarian
Assay: as above
Conditions: 10 µM unless noted

Which growth does the source give for `O=c1[nH]c2c(s1)CCCC2CN1CCCCC1` (stereo not drawn) here?
Its growth is 113%.

For `O=C(N/N=C/c1cccc(O)c1)c1ccccc1Nc1cccc(C(F)(F)F)c1`, which growth is on record?
The growth was 75%.

Which growth does the source give for `O=C(Nc1ccccc1)Oc1ccccc1-c1ccccc1` here?
Its growth is 98.4%.

Which growth does the source give for `O=C1Nc2c(ccc(Cl)c2Cl)/C1=C/c1ccccn1` here?
Its growth is 81%.

For `COc1cc2nnn3c4ncccc4c(N=O)c3c2cc1OC`, which growth is on record?
Its growth is 14.3%.

For `C(=N\Nc1ncc(-c2cc3cc4c(cc3o2)OCO4)s1)/c1c[nH]c2ccccc12`, which growth is on record?
The growth was -12.1% (active).

How did the growth turn out when `C1=C2CNCC3=Cc4ccc5ccccc5c4OC23Oc2c1ccc1ccccc21` was run?
The growth was 53.9%.

For `Nc1cc(N)c2cccnc2c1O`, which growth is on record?
The growth was 68.6%.

For `CC1=NNC(=O)C1CCC(=O)N/N=C(\C)c1ccc2ccccc2c1` (stereo not drawn), which growth is on record?
The growth was 102%.

Which growth does the source give for `COc1ccc(CNC(=O)COc2ccc(/C=N/Nc3nc4ccccc4s3)cc2)cc1` here?
The growth was 22.3%.

With `CCCN=C(N)c1ccc(NC(=O)c2ccc(C(=O)Nc3ccc(C(N)=NCCC)cc3)cc2)cc1` as the molecule, how does the growth read?
The growth was 95.7%.

Which growth does the source give for `BrC(Br)(Br)c1cnc2ccccc2n1` here?
The growth was 45.4%.

Which growth does the source give for `O=C1/C(=C\c2cn(Cc3ccccc3)c3ccc(Br)cc23)c2ccccc2N1c1c(Cl)cccc1Cl` here?
The growth was 98%.

How did the growth turn out when `COc1ccc(-n2cc(-c3cc(OC)c(OC)c(OC)c3)n(C(C)=O)c2=O)cc1` was run?
Its growth is 91.8%.

With `O=C(N/N=C/c1ccc(O)c(O)c1)c1sc2ccccc2c1Cl` as the molecule, how does the growth read?
Its growth is 90.4%.

Which growth does the source give for `COc1ccc(OC)c(/C=C/[C@H]2O[C@@H](C)[C@H](O)[C@@H]2O)c1` here?
The growth was 109%.

How did the growth turn out when `Cn1ncc2c(Nc3ccccc3Cl)nc(Cl)nc21` was run?
The growth was 113%.

How did the growth turn out when `CCN(CCNc1cc(OC)cc2cccnc12)CCc1ccccc1` was run?
The growth was 85.2%.

For `CCCC/C(=N\N=C(N)N)c1ccc(F)cc1`, which growth is on record?
The growth was 33.6%.

How did the growth turn out when `O=S(=O)(c1ccc(N/N=C\c2ccccc2)cc1)c1ccc(N/N=C/c2ccccc2)cc1` was run?
The growth was 30.3%.

`CCOC(=O)C1=C(C)NC(C)=C(C(=O)OCC)C1c1cc(Br)c(O)c(OC)c1` was tested. Which growth did it give?
The growth was 25.2%.

How did the growth turn out when `CS(=O)(=O)OCCN(CCOS(C)(=O)=O)c1ccc(/C=N/Nc2ccc([N+](=O)[O-])cc2[N+](=O)[O-])cc1` was run?
Its growth is 76.4%.

With `COc1nccnn1` as the molecule, how does the growth read?
The growth was 111%.

`COC(=O)C1NC(=S)N(c2ccc(Cl)cc2)C1/C=C/c1ccccc1` (stereo not drawn) was tested. Which growth did it give?
Its growth is 101%.

`COc1cc(CCNc2nc3cc(N)cc(N)c3nc2-c2ccccc2)cc(OC)c1` was tested. Which growth did it give?
The growth was -22.2% (active).

For `O=C(O)/C=C\C(=O)N1C/C(=C\c2ccccc2Cl)C(=O)/C(=C/c2ccccc2Cl)C1`, which growth is on record?
Its growth is 4.98% (active).

`O=C1/C(=C/c2ccc(O)cc2)COc2ccc(-c3ccccc3)cc21` was tested. Which growth did it give?
Its growth is 71.9%.

How did the growth turn out when `Cc1[nH]n(-c2cccc(Cl)c2)c(=O)c1/C=C1\C=Nc2ccc(Br)cc21` was run?
Its growth is 9.67% (active).

How did the growth turn out when `CO[C@@H]1[C@H](N(C)C(=O)c2ccccc2)C[C@@H]2O[C@]1(C)n1c3ccccc3c3c4c(c5c6ccccc6n2c5c31)C(=O)NC4=O` was run?
The growth was 54%.

How did the growth turn out when `CNC(=O)Nc1ccc(-c2nc(N3CCOCC3)nc3c2cnn3C2CCOCC2)cc1` was run?
Its growth is 0.163% (active).

Which growth does the source give for `COc1ccc(/C=N/NC(=O)c2cccc3cc[nH]c23)cc1O` here?
The growth was 48.8%.

`CCCOc1nc(SCCC)nc2c1cnn2-c1ccccc1` was tested. Which growth did it give?
Its growth is 99.2%.

For `COc1ccc(-c2cnnc3c(-c4cccc(C(F)(F)F)c4)cnn23)cc1`, which growth is on record?
Its growth is 19.6%.

For `COc1ccc(C2CC(n3nnnc3-c3ccccc3)=NN2)cc1` (stereo not drawn), which growth is on record?
Its growth is 61.6%.

With `O=C1Nc2ccccc2/C1=C\c1cccc(/C=C2/C(=O)Nc3ccccc32)n1` as the molecule, how does the growth read?
Its growth is -6.07% (active).

— PubChem BioAssay (NCI)
